Values joined by “and” are separate entries in the source; they are usually repeats but may differ in a detail not shown here. Equal values may be shown once. Records with an inconclusive call do not appear. Some structures have more than one record in an assay (separate samples or runs), and their calls can disagree. Active and inactive are the calls of the source. Calls come from the whole dose curve; as a rule, active = well fitted curve in the direction sought with a large enough effect in the repeat runs; inconclusive = weak or mixed curves; inactive = no such curve, though single readings can be large; an effect the other way counts as inactive or inconclusive.
How the values were obtained:
[1] = A CellTox Green Cytotoxicity Assay to monitor cytotoxicity in HEK293 cells - 40 hour (AID 1224871); note: nearly all actives have a fitted effect of over 45% in size; note: potency is the fitted concentration of half-maximal effect
How it was run: (§1)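 Cytotoxicity was tracked continuously in HEK293 cells by a DNA-binding dye excluded from viable cells. Compounds were transferred in DMSO 5 h after seeding; fluorescence was recorded at intervals up to 40 h.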

[2] = qHTS RealTime-Glo MT Cell Viability Assay in HEK293 cells - 16 hour (AID 1224872); note: nearly all actives have a fitted effect of over 50% in size; note: potency is the fitted concentration of half-maximal effect
How it was run: (§2)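 Nonlytic real-time viability readout: viable cells convert prosubstrate to NanoLuc substrate, giving luminescence proportional to live cell number. HEK293, 600 cells/well, compound added after 5 h, continuous culture at 37 C.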

[3] = qHTS RealTime-Glo MT Cell Viability Assay in HepG2 cells - 8 hour (AID 1224873); note: nearly all actives have a fitted effect of over 55% in size; note: potency is the fitted concentration of half-maximal effect
How it was run: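 Real-time viability: cells seeded at 600 per well together with NanoLuc and cell-permeant prosubstrate, compounds added after 5 h incubation. Luminescence tracked at 0, 8, 16, 24, 32 and 40 h of exposure.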

[4] = qHTS RealTime-Glo MT Cell Viability Assay in HEK293 cells - 40 hour (AID 1224874); conditions: RealTime-Glo luminescence; max response: stronger effect = lower value; note: nearly all actives have a fitted effect of over 50% in size; note: potency is the fitted concentration of half-maximal effect
How it was run: (§3)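 Nonlytic bioluminescent viability monitoring. HEK293 at 600 cells/well with reagent; 5 h settle; compound transfer by pintool; plates held at 37 C and read at set time points.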

[5] = A CellTox Green Cytotoxicity Assay to monitor cytotoxicity in HEK293 cells - 24 hour (AID 1224875); note: nearly all actives have a fitted effect of over 45% in size; note: potency is the fitted concentration of half-maximal effect
How it was run: as §1

[6] = A CellTox Green Cytotoxicity Assay to monitor cytotoxicity in HepG2 cells - 16 hour (AID 1224876); note: nearly all actives have a fitted effect of over 45% in size; note: potency is the fitted concentration of half-maximal effect
How it was run: (§4)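 Real-time, homogeneous cytotoxicity readout: dead-cell DNA staining by CellTox Green in HepG2 monolayers, fluorescence measured at timed intervals up to 40 h of continuous compound exposure.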

[7] = qHTS RealTime-Glo MT Cell Viability Assay in HepG2 cells - 32 hour (AID 1224877); note: nearly all actives have a fitted effect of over 55% in size
How it was run: (§5)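 Luminescence read-out: viable HepG2 cells reduce a prosubstrate to a NanoLuc substrate, giving a signal proportional to live cell number. Reads taken at 0, 8, 16, 24, 32 and 40 h of compound exposure at 37 C.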

[8] = A CellTox Green Cytotoxicity Assay to monitor cytotoxicity in HepG2 cells - 24 hour (AID 1224878); note: nearly all actives have a fitted effect of over 45% in size; note: potency is the fitted concentration of half-maximal effect
How it was run: as §4

[9] = A CellTox Green Cytotoxicity Assay to monitor cytotoxicity in HepG2 cells - 40 hour (AID 1224879); note: nearly all actives have a fitted effect of over 40% in size; note: potency is the fitted concentration of half-maximal effect
How it was run: as §4

[10] = qHTS RealTime-Glo MT Cell Viability Assay in HEK293 cells - 0 hour (AID 1224880)
How it was run: as §3

[11] = A CellTox Green Cytotoxicity Assay to monitor cytotoxicity in HepG2 cells - 0 hour (AID 1224882); note: nearly all actives have a fitted effect of over 35% in size
How it was run: as §4

[12] = A CellTox Green Cytotoxicity Assay to monitor cytotoxicity in HepG2 cells - 32 hour (AID 1224883); note: nearly all actives have a fitted effect of over 50% in size; note: potency is the fitted concentration of half-maximal effect
How it was run: as §4

[13] = A CellTox Green Cytotoxicity Assay to monitor cytotoxicity in HEK293 cells - 8 hour (AID 1224884); note: nearly all actives have a fitted effect of over 35% in size; note: potency is the fitted concentration of half-maximal effect
How it was run: as §1

[14] = qHTS RealTime-Glo MT Cell Viability Assay in HEK293 cells - 24 hour (AID 1224886); note: nearly all actives have a fitted effect of over 50% in size; note: potency is the fitted concentration of half-maximal effect
How it was run: as §2

[15] = qHTS RealTime-Glo MT Cell Viability Assay in HEK293 cells - 8 hour (AID 1224887); note: nearly all actives have a fitted effect of over 50% in size; note: potency is the fitted concentration of half-maximal effect
How it was run: as §3

[16] = A CellTox Green Cytotoxicity Assay to monitor cytotoxicity in HEK293 cells - 16 hour (AID 1224888); note: nearly all actives have a fitted effect of over 35% in size; note: potency is the fitted concentration of half-maximal effect
How it was run: as §1

[17] = qHTS RealTime-Glo MT Cell Viability Assay in HepG2 cells - 0 hour (AID 1224889); note: nearly all actives have a fitted effect of over 50% in size
How it was run: as §5

[18] = A CellTox Green Cytotoxicity Assay to monitor cytotoxicity in HepG2 cells - 8 hour (AID 1224890); note: nearly all actives have a fitted effect of over 45% in size; note: potency is the fitted concentration of half-maximal effect
How it was run: as §4

[19] = A CellTox Green Cytotoxicity Assay to monitor cytotoxicity in HEK293 cells - 32 hour (AID 1224881); note: nearly all actives have a fitted effect of over 40% in size; note: potency is the fitted concentration of half-maximal effect
How it was run: as §1

[20] = qHTS RealTime-Glo MT Cell Viability Assay in HepG2 cells - 16 hour (AID 1224885); note: nearly all actives have a fitted effect of over 50% in size
How it was run: as §5
% is set by controls: 0 for no effect and ±100 for the full control effect.

O=c1n(CC2CO2)c(=O)n(CC2CO2)c(=O)n1CC1CO1 (stereo unspecified)
active: Potency [4] 1.37 µM
inactive: Potency [1] | Potency [2] | Potency [3] | Potency [5] | Potency [6] | Potency [7] | Potency [8] | Potency [9] | Potency [10] | Potency [11] | Potency [12] | Potency [13] | Potency [14] | Potency [15] | Potency [16] | Potency [17] | Potency [18]

CN1C(=O)c2ccc([N+](=O)[O-])cc2C1=O
inactive: Potency [1] | Potency [2] | Potency [3] | max response [4] 0.763% | Potency [5] | Potency [6] | Potency [7] | Potency [9] | Potency [10] | Potency [19] | Potency [11] | Potency [12] | Potency [13] | Potency [20] | Potency [14] | Potency [15] | Potency [16] | Potency [17] | Potency [18]

c1ccc2cc3c(ccc4ccccc43)cc2c1
inactive: Potency [1] | Potency [2] | Potency [3] | max response [4] 0.679% | Potency [5] | Potency [6] | Potency [7] | Potency [8] | Potency [10] | Potency [11] | Potency [12] | Potency [13] | Potency [20] | Potency [14] | Potency [15] | Potency [16] | Potency [17] | Potency [18]
21.9 µM (active) and inactive: Potency [9]

Cc1cc(OCCOCC[N+](C)(C)Cc2ccccc2)ccc1C(C)(C)CC(C)(C)C
inactive: Potency [11]
active: Potency [1] 21.7 µM and 23.9 µM | Potency [2] 19.4 µM and 19 µM | Potency [3] 21.7 µM and 23.9 µM | Potency [4] 9.71 µM and 6.01 µM | Potency [5] 21.7 µM and 23.9 µM | Potency [6] 19.4 µM and 15.1 µM | Potency [8] 17.3 µM and 10.7 µM | Potency [9] 13.7 µM and 8.49 µM | Potency [19] 21.7 µM and 23.9 µM | Potency [12] 15.4 µM and 9.52 µM | Potency [13] 23.9 µM | Potency [14] 12.2 µM and 8.49 µM | Potency [15] 48.7 µM and 23.9 µM | Potency [16] 38.7 µM and 23.9 µM | Potency [18] 21.7 µM and 21.3 µM

C=C(C)C1CC=C(C)C(OC(C)=O)C1 (stereo unspecified)
inactive: Potency [1] | Potency [2] | Potency [3] | max response [4] -4.93% and 11% | Potency [5] | Potency [6] | Potency [8] | Potency [9] | Potency [10] | Potency [19] | Potency [11] | Potency [12] | Potency [13] | Potency [20] | Potency [14] | Potency [15] | Potency [16] | Potency [17] | Potency [18]

COC(c1ccccc1)(c1ccccc1)[C@H](Oc1nc(C)cc(C)n1)C(=O)O
inactive: Potency [1] | Potency [2] | Potency [3] | max response [4] -3.67% | Potency [5] | Potency [6] | Potency [9] | Potency [10] | Potency [19] | Potency [11] | Potency [12] | Potency [13] | Potency [20] | Potency [14] | Potency [15] | Potency [16] | Potency [17] | Potency [18]

C[N+]1([O-])CCOCC1
inactive: Potency [1] | Potency [2] | Potency [3] | max response [4] 0.178% | Potency [5] | Potency [6] | Potency [8] | Potency [9] | Potency [10] | Potency [19] | Potency [11] | Potency [12] | Potency [13] | Potency [14] | Potency [15] | Potency [16] | Potency [18]

CCN(CC)c1ccc2c(C)cc(=O)oc2c1
active: Potency [2] 39.2 µM | Potency [4] 39.2 µM | Potency [14] 34.9 µM
inactive: Potency [1] | Potency [3] | Potency [5] | Potency [6] | Potency [8] | Potency [9] | Potency [10] | Potency [11] | Potency [12] | Potency [13] | Potency [20] | Potency [15] | Potency [16] | Potency [17] | Potency [18]

CC(C)(C)NC(=O)[C@@H]1CN(Cc2cccnc2)CCN1C[C@@H](O)C[C@@H](Cc1ccccc1)C(=O)N[C@H]1c2ccccc2C[C@H]1O
inactive: Potency [1] | Potency [2] | Potency [3] | max response [4] 0.0575% and 0.362% | Potency [5] | Potency [6] | Potency [7] | Potency [9] | Potency [10] | Potency [11] | Potency [12] | Potency [13] | Potency [14] | Potency [15] | Potency [16] | Potency [18]

Cc1cccc(O)c1C
inactive: Potency [1] | Potency [2] | Potency [3] | max response [4] -0.0816% and -5.42% | Potency [5] | Potency [6] | Potency [8] | Potency [9] | Potency [10] | Potency [19] | Potency [11] | Potency [12] | Potency [20] | Potency [14] | Potency [15] | Potency [16] | Potency [17] | Potency [18]
inactive and 22.5 µM (active): Potency [13]

CCCNC(C)C(=O)Nc1ccccc1C (stereo unspecified)
inactive: Potency [1] | Potency [2] | Potency [3] | max response [4] -3.34% | Potency [5] | Potency [6] | Potency [8] | Potency [9] | Potency [10] | Potency [11] | Potency [12] | Potency [13] | Potency [20] | Potency [14] | Potency [15] | Potency [16] | Potency [18]

— PubChem BioAssay (Tox21)
